Assay results reported in PubChem BioAssay.
The source made the active and inactive calls. No rule for the calls is given here.

target: Pantothenate synthetase (Mycobacterium tuberculosis (strain ATCC 25618 / H37Rv)) (UniProt P9WIL5); experiment: Coupled enzyme confirmation of inhibitors against recombinant Mtb PanC (AID 375); conditions: coupled enzyme assay; at 10 µM, hits give high values;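 also: 0% = full reaction with vehicle and 100% = no enzyme background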
Sequence (P9WIL5 whole entry, looked up): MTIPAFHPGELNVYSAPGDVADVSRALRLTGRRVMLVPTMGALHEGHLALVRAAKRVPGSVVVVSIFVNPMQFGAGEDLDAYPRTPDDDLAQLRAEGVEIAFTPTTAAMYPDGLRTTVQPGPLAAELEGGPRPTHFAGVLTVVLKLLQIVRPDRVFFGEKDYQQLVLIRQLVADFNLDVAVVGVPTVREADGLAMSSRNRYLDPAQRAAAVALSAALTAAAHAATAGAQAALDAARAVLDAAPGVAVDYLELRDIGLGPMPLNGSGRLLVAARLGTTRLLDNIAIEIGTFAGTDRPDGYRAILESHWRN

SMILES	inhibition
CC(C)c1cc(C(=O)Nc2cccnc2)no1	3% (inactive)
Cc1nnc(N(Cc2ccco2)C(=O)c2cccc(C#N)c2)s1	2% (inactive)
CCn1c(SCC(=O)Nc2nccs2)nnc1-c1ccncc1	4% (inactive)
CC(C)(C)OC(=O)NC(CCNC=C1C(=O)OC(C)(C)OC1=O)C(=O)O (stereo not given)	4% (inactive)
Cc1cc(NC(=O)COc2cccc(C)c2C)no1	0% (inactive)
Cc1c(-n2c(CN3C(=O)c4ccccc4C3=O)nc3ccccc3c2=O)c(=O)n(-c2ccccc2)n1C	0% (inactive)
CC(C[N+](C)(C)C)OC(N)=O (stereo not given)	0% (inactive)
c1ccc(Oc2ccc(-n3cnnn3)cc2)cc1	3% (inactive)
O=C(CSc1nnnn1C1CCCCC1)N1CCc2ccccc21	0% (inactive)
CCOC(=O)c1[nH]nc(-c2c(O)cc(C)cc2O)c1-c1csc(C)n1	0% (inactive)
Cn1c(=O)oc2cc(S(=O)(=O)NC3CCN(Cc4ccccc4)CC3)ccc21	0% (inactive)
COc1ccc(-c2[nH]nc3c2C(c2ccncc2)C(C#N)=C(N)O3)cc1 (stereo not given)	0% (inactive)
CC(=O)Oc1cc(C(C)C)c(OCCN(C)C)cc1C	11% (inactive)
CCc1c(C(=O)NCCc2ccc(OC)c(OC)c2)[nH]c(C)c1C(C)=O	12% (inactive)
CCOC(=O)CSc1nnc(CNC(=O)c2ccc(S(=O)(=O)N3CCCC3)cc2)n1C	10% (inactive)
CCOCCCNC(=O)C1CCN(C(=O)Nc2ccc(Cl)cc2)CC1	3% (inactive)
O=C1CCNc2cc3ccccc3cc21	3% (inactive)
CCc1ccc(Nc2cc(=O)n(C3CCCCC3)c(=O)[nH]2)cc1	0% (inactive)
COP(C)(=O)c1c(C)nn(-c2ccccc2)c1C (stereo not given)	0% (inactive)
O=C1C(Cl)=C(N2CCOCC2)C(=O)N1CCc1ccccc1	4% (inactive)

SMILES	inhibition
CCOc1ccc2[nH]c(C)cc(=O)c2c1	0% (inactive)
Cc1oncc1C(=O)Nc1ccc(C(F)(F)F)cc1	8% (inactive)
CCOC(=O)CN1CC23C=CC(O2)C(C(=O)Nc2ccc(C(C)=O)cc2)C3C1=O (stereo not given)	6% (inactive)
CS(=O)(=O)c1ncc(Cl)c(C(=O)Nc2ccc(N3CCOCC3)cc2)n1	2% (inactive)
O=C(CSc1nnc(-c2cccnc2)o1)OC1CCCCC1	0% (inactive)
Cc1cccc(Cn2c(SCCN3CCCCC3)nc3c2c(=O)[nH]c(=O)n3C)c1	0% (inactive)
O=C(Cc1nn[nH]n1)NCCC1=CCCCC1	4% (inactive)
COc1ccc(N2CCN(c3oc(COc4ccccc4Cl)nc3C#N)CC2)cc1	0% (inactive)
COC(=O)n1c(=S)oc2cc(Cl)ccc21	0% (inactive)
O=C(c1ccco1)N1CCN(CC(=O)N(C2CCCCC2)C2CCS(=O)(=O)C2)CC1 (stereo not given)	2% (inactive)
COc1ccc(N2CCN(C(c3ccccc3)c3sc4nc(C)nn4c3O)CC2)cc1 (stereo not given)	0% (inactive)
COc1ccc(Cl)cc1N1CCN(CCNC(=O)Nc2ccccc2C)CC1	0% (inactive)
O=C(Nc1cccnc1)c1cccc(NC(=O)c2ccco2)c1	0% (inactive)
CCCCOc1ccccc1C(=O)NCCCC(=O)O	0% (inactive)
O=C1c2ccccc2C(=O)N1c1cccc(-c2nc3ccccc3o2)c1	7% (inactive)
OC(COc1ccc2ccccc2c1)CN1CCOCC1 (stereo not given)	0% (inactive)
CCOC(=O)c1cc(C)sc1N1C(=O)C2C3C=CC(C3)C2C1=O (stereo not given)	0% (inactive)
COc1ccc(CCNC(=O)C2CCN(C(=O)N(C)C)CC2)cc1OC	0% (inactive)
Cc1nc(SCc2ccc(Br)cc2)[nH]c(=O)c1C	0% (inactive)
C=C(c1cccc2ccccc12)P(=O)(O)O	2% (inactive)
